Compound activity from PubChem.
DRV1 agonist: GPR32 (DRV1) agonism, beta-arrestin recruitment; O75388; CHO-K1 GPR32 beta-arrestin PathHunter luminescence, 90 min; zero percent set by DMSO-only wells; activation, % at 76.9 µM; hit rate 2.5% among 48,000; AID 1346428;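 active means activation of at least 60% and not above a set upper limit, about 1 call in 100 departs from these limits; inconclusive means activation of 40% to 60%, or above that upper limit; inactive means activation under 40%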; further: 0% is about no effect
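Readings come from a cell-based beta-arrestin complementation format: CHO-K1 GPR32 stable cells (2,500/well) treated 90 min with compounds, then beta-Gal substrate added for 1 h before chemiluminescence imaging.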
p53null 32C tox: selectivity test: cytotoxicity in p53 null cells, permissive temperature; hit rate 0.62% among 55,000; H1299-neo p53 null cells, ATP luminescence, 24 h, 32C; Potency, µM (titrated, usually from 46.1 µM), for inactives: at the top dose activity change, negative = cytotoxicity, actives largely listed as cytotoxic;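 further: potency means the concentration at half of the fitted maximal effect; 0% = DMSO only and -100% = full killing by 100 µM tamoxifen; nearly all actives have a fitted effect of over 55% in size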
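ATP-content luminescence in p53-null H1299-neo cells after 24 h compound exposure (up to 46 uM) at 32C permissive temperature; 0% and 100% killing set by DMSO and 100 uM tamoxifen; Hill-equation AC50.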
p53null 39C kill: p53 null cell cytotoxicity, nonpermissive temperature. H1299 p53-null (neo) cells, 39C, ATPlite viability, 24 h. Potency, µM (top dose mostly 46.1 µM), for the others: top-dose activity, negative = cell killing, most hits filed as cytotoxic. hit rate 0.97% among 55,000;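 further: potency means the concentration at half of the fitted maximal effect; 0% = DMSO only and -100% = full killing by 100 µM tamoxifen; nearly all actives have a fitted effect of over 50% in size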
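ATP-luminescence viability readout (ATPlite, 20 min RT) after 24 hr compound treatment at 39C of H1299-neo or H1299-p53A138V cells; titration up to 46 uM; normalized to DMSO and 100 uM tamoxifen; Hill-fit AC50.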
FH mod: Identification of activators of human fumarate hydratase by quantitative high-throughput screening; Fumarate hydratase, mitochondrial (Homo sapiens), P07954; FH coupled MDH/diaphorase resazurin fluorescence, 15 min; Potency, µM (highest dose often 79.9 µM), for inactives: top-dose activity change, negative = inhibition, actives largely listed as inhibitors; hit rate 0.22% among 54,000; AID 1347055, 2019; further: potency means the concentration at half of the fitted maximal effect; on the % scale 0 is the no-effect control and ±100 the full control effect; the screen sought activators but most active calls are inhibition curves; nearly all actives have a fitted effect of over 45% in size
Target sequence (P07954 whole entry, looked up): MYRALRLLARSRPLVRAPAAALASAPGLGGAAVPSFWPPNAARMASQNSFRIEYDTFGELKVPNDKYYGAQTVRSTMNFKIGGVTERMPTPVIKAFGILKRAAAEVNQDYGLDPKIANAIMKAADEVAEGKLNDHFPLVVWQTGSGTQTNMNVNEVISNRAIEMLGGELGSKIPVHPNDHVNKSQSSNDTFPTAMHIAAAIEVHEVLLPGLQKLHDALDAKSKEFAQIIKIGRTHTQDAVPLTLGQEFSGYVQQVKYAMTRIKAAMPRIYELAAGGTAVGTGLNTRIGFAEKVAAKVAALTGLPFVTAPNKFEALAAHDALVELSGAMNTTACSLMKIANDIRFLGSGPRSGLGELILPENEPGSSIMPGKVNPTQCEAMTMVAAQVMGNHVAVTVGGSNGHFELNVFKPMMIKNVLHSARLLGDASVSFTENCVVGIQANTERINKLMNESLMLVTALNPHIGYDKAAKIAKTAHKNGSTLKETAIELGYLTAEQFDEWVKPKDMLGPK
An asterisk follows results filed as active; [ ] = remark or other dose. An excerpt weighted towards active compounds, which were near 2.9% of everything screened. Unless noted, the call rests on the fitted dose curve; in most records, active means well fitted curve in the direction sought with a large enough effect; inconclusive means small, poorly fitted or top-dose-only effect, or another doubt; inactive means no such curve, though single readings can be large; an effect the other way counts as inactive or inconclusive.

Screening COc1ccc(CCNS(=O)(=O)c2c(C)nc3sc(C)cn3c2=O)cc1OC returned DRV1 agonist -3, p53null 32C tox 6%, p53null 39C kill 2% and FH mod -1%.
`Cc1ccc(-c2cc3ncc4c(n3n2)-c2ccccc2OC4)cc1` gave DRV1 agonist -2 and FH mod 4%.
Screening CCN(CC)C(=O)C1CCN(S(=O)(=O)c2ccc3c(c2)CCCN3C(C)=O)CC1 returned DRV1 agonist 13, p53null 32C tox -1%, p53null 39C kill 10µM* and FH mod -37%.
`Cc1ccc(CCNC(=O)CN(c2ccc(C)cc2)S(=O)(=O)N(C)C)cc1` gave DRV1 agonist 26, p53null 32C tox 1%, p53null 39C kill 16% and FH mod -3%.
`Oc1ccccc1` gave DRV1 agonist 5 and FH mod -7%[53.3 µM].
Screening CC1(C)CC[C@]2(C(=O)O)[C@H](O)C[C@]3(C)C(=CCC4[C@@]5(C)CC[C@H](O[C@@H]6OC[C@@H](O)[C@H](O)[C@H]6O)[C@@](C)(C(=O)O)C5CC[C@]43C)[C@@H]2C1 (stereo partly specified) returned FH mod 9%[20.6 µM].
`CCO[C@H](Cc1ccc(OCCc2ccc(OS(C)(=O)=O)cc2)cc1)C(=O)O` gave DRV1 agonist 76* and FH mod -8%[53.3 µM].
COc1cccc(NS(=O)(=O)c2ccc3c(c2)n(C)c(=O)n3C)c1 was read as DRV1 agonist 86*, p53null 32C tox -13%, p53null 39C kill -31% and FH mod -11%.
C=C1CC/C=C(/CO)C(=O)C[C@@H]2[C@@H]1C[C@@]2(C)COC(C)=O was read as FH mod -4%.
Screening COc1cccc(NS(=O)(=O)c2ccc3[nH]cc(C(=O)NC4CCCCC4)c(=O)c3c2)c1 returned DRV1 agonist 103*, p53null 32C tox 2%, p53null 39C kill inconclusive and FH mod inconclusive.
For COc1ccc(C(=O)Nc2nnc(C)s2)cc1 the results were DRV1 agonist -9, p53null 32C tox 10µM*, p53null 39C kill inconclusive and FH mod -4%.
`CCCCN(C)CCCNC(=O)C1CCN(S(=O)(=O)CC)CC1` gave DRV1 agonist -6, p53null 32C tox -6%, p53null 39C kill -2% and FH mod 0%.
For Cc1cc(C)cc(NS(=O)(=O)c2ccc3[nH]cc(C(=O)NCc4ccccc4Cl)c(=O)c3c2)c1 the results were DRV1 agonist -13, p53null 32C tox 9%, p53null 39C kill 6% and FH mod inconclusive.
`O=C(NCc1cccc(F)c1)c1ccc(NC(=O)c2nsc3ccccc23)cc1` gave DRV1 agonist -12, p53null 32C tox inconclusive, p53null 39C kill 10µM* and FH mod -7%.
Screening C[C@@H]1C(=O)O[C@H]2[C@H](O)C34[C@H]5C[C@@H](C(C)(C)C)C36[C@@H](OC(=O)[C@@H]6O)O[C@@]4(C(=O)O5)[C@@]12O (stereo partly specified) returned FH mod 10%[53.3 µM].
`O=C(O)CCCn1cc(NC(=O)COc2ccccc2F)cn1` gave DRV1 agonist -1, p53null 32C tox -7%, p53null 39C kill -9% and FH mod 3%.
Screening CCCCCn1c(=N)n(CC(O)COc2cccc(C)c2)c2ccccc21 (stereo unspecified) returned DRV1 agonist 90*, p53null 32C tox inconclusive, p53null 39C kill inconclusive and FH mod 2%.
COCCN1C(=O)c2[nH]nc(-c3c(C)cc(C)cc3O)c2C1c1cccc(O)c1 (stereo unspecified) was read as DRV1 agonist 85*, p53null 32C tox 9%, p53null 39C kill 12% and FH mod 3%.
Screening CCOCCn1nc(CC)c2nc(N3CCC(C(=O)O)CC3)nc(Nc3cc(C)ccn3)c21 returned FH mod 0%.
COc1ccc(OC)c(NC(=O)c2nc(S(=O)(=O)Cc3ccc(F)cc3)ncc2Cl)c1 was read as DRV1 agonist -27, p53null 32C tox inconclusive, p53null 39C kill 25µM* and FH mod -7%.
CCc1ccc(S(=O)(=O)Nc2ccc3oc(C)c(C(=O)OCCOC)c3c2)cc1 was read as DRV1 agonist 64*, p53null 32C tox 28% and p53null 39C kill 37%.
Screening CCOc1ccc(CCNC(=O)c2ccc3c(c2)c(C)c(C)n3Cc2ccccc2)cc1OCC returned DRV1 agonist -20, p53null 32C tox 11%, p53null 39C kill 9% and FH mod -24%.
For Cc1ccccc1CN1CCn2c1nc1c(c2=O)CN(Cc2ccccc2)CC1 the results were FH mod 6%.
For O=C(Nc1ccc(C(=O)N2CCCCC2)cc1)c1nsc2ccccc12 the results were DRV1 agonist 11, p53null 32C tox 4µM*, p53null 39C kill 4µM* and FH mod -18%.
`Cc1cc(C)c(NC(=O)Nc2ccc3snnc3c2)c(C)c1` gave DRV1 agonist 63*, p53null 32C tox 6%, p53null 39C kill inconclusive and FH mod 6%.
Screening CCOc1ccc(CCNC(=O)c2ccc3c(c2)c(C)c(C)n3C)cc1 returned DRV1 agonist -8, p53null 32C tox -1%, p53null 39C kill 25% and FH mod 16µM*.
Screening O=C1CC(c2ccc(Cl)cc2)Sc2nc(-c3ccc(F)cc3)nn21 (stereo unspecified) returned DRV1 agonist 119*, p53null 32C tox -3%, p53null 39C kill 2% and FH mod -10%.
Screening OCC(Cc1ccccc1)Nc1nc(Oc2ccc3c(c2)CCC3)nc2c1ncn2Cc1ccc(-c2ccccc2)cc1 (stereo unspecified) returned FH mod 2%.
For COc1ccc(NC(=O)Cn2c(=O)oc3cc(S(=O)(=O)NC4CCCC4)ccc32)cc1OC the results were DRV1 agonist -3, p53null 32C tox 5%, p53null 39C kill 17% and FH mod -1%.
Cc1nn(C)c2c1c(-c1ccccc1)cc(=O)n2CC(=O)NC(C)(C)C was read as DRV1 agonist 91*, p53null 32C tox 9%, p53null 39C kill 27% and FH mod -6%.
Screening CCn1cc2nc(SCc3cccc(Cl)c3)n(Cc3ccc(C)cc3)c(=O)c2n1 returned DRV1 agonist -11, p53null 32C tox 30%, p53null 39C kill -22% and FH mod inconclusive.
C#C[C@]1(O)CC[C@H]2[C@@H]3CCc4cc(OC5CCCC5)ccc4[C@H]3CC[C@@]21C was read as DRV1 agonist 68* and FH mod inconclusive.
`CCc1ccc(CNC(=O)CN(c2ccc(C)cc2)S(=O)(=O)N(C)C)cc1` gave DRV1 agonist 87*, p53null 32C tox -8%, p53null 39C kill -9% and FH mod -2%.
Fc1ccccc1CNCc1ccc(-c2ccnc3[nH]ccc23)cc1 was read as FH mod -6%.
